Data taken from publication PMC4336329 (PLoS ONE, 2015).
In all, about 310,000 compounds went through this assay and about 2,200 (0.71%) showed an effect of 50% or more. The effect is printed as a negative number. Many of the other results were omitted from the sample, so strong results are more common in it than they were.

Target: human ether-à-go-go-related gene (hERG) potassium channel (human, UniProt Q12809)
Assay: primary screen, population patch clamp on CHO cells stably expressing hERG; higher = less effect of the substance

human ether-à-go-go-related gene (hERG) potassium channel, sequence (Q12809 whole entry, looked up): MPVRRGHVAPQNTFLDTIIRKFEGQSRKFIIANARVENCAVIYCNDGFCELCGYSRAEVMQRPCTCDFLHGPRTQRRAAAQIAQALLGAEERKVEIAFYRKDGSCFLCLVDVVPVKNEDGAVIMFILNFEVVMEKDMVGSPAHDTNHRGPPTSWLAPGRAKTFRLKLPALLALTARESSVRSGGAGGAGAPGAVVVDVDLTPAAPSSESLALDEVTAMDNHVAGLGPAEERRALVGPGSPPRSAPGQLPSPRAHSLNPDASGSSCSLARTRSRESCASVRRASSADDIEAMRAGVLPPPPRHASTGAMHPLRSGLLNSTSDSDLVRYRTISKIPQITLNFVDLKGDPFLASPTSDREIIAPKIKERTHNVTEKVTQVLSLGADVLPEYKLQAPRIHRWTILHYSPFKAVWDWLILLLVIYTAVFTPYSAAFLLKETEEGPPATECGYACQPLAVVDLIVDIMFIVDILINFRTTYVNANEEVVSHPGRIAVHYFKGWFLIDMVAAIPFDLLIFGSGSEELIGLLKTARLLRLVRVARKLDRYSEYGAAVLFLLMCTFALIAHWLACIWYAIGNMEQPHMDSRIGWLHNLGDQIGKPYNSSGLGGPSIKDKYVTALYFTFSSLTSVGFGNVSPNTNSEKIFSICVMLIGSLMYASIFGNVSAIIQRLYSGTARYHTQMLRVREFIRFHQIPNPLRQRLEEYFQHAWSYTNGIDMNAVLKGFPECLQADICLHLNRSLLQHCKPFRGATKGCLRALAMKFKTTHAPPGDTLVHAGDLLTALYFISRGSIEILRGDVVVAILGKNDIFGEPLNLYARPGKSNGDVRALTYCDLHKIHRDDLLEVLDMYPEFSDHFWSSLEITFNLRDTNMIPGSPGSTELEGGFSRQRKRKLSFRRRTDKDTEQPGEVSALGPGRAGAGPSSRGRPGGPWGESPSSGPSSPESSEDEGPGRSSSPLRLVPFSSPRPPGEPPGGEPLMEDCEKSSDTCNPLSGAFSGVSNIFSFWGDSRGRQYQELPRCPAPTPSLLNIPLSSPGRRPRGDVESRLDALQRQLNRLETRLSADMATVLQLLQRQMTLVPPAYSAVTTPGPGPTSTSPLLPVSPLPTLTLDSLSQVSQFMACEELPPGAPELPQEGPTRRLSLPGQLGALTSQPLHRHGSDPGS

Question: With CN1C(=O)CC(N2CCN(c3ccc(Cl)c(Cl)c3)CC2)C1=O (stereo not shown) as the compound, how does the “hERG current change (%, negative = inhibition) at 1uM” value read?
Answer: 1.54%

Question: Which “hERG current change (%, negative = inhibition) at 1uM” value does the source give for Cc1ccc(OCC(=O)N2CCN(Cc3ccc([N+](=O)[O-])cc3)CC2)cc1.O=C(O)C(=O)O here?
Answer: -85%

Question: Which “hERG current change (%, negative = inhibition) at 1uM” value does the source give for O=C(CN1CCOCC1)Nc1ccc([N+](=O)[O-])cc1Br here?
Answer: -11.7%

Question: For Cc1c(O)ccc(C(=O)CN2CCN(c3ccccc3)CC2)c1O, which “hERG current change (%, negative = inhibition) at 1uM” value is on record?
Answer: 13.2%

Question: O=C1c2ccccc2-c2nc3ncnn3c(-c3ccccc3Cl)c21 was tested. Which “hERG current change (%, negative = inhibition) at 1uM” value did it give?
Answer: 5.18%

Question: How did the “hERG current change (%, negative = inhibition) at 1uM” value turn out when N/C(=N\OC(=O)CC1CCCCC1)c1ccncc1 was run?
Answer: 12.3%

Question: Which “hERG current change (%, negative = inhibition) at 1uM” value does the source give for COc1ccc(C(=O)N2CCN(C3CCN(Cc4ccccc4)CC3)CC2)cc1OC here?
Answer: -14.5%

Question: With COC(=O)c1scc(C)c1S(=O)(=O)Nc1ccc(C)cc1 as the compound, how does the “hERG current change (%, negative = inhibition) at 1uM” value read?
Answer: 12.7%

Question: For Cc1ccc(C(=O)NCCCn2ccnc2)cc1[N+](=O)[O-], which “hERG current change (%, negative = inhibition) at 1uM” value is on record?
Answer: 11.9%

Question: CN1CCN(c2ccccc2NC(=O)c2ccc([N+](=O)[O-])cc2Cl)CC1 was tested. Which “hERG current change (%, negative = inhibition) at 1uM” value did it give?
Answer: 0.769%

Question: COCCCNc1nc2c(-c3cccc(C)c3)nnn2c2ccc(Cl)cc12 was tested. Which “hERG current change (%, negative = inhibition) at 1uM” value did it give?
Answer: 13.3%

Question: CCN(CC(=O)N1CCOCC1)S(=O)(=O)c1ccccc1 was tested. Which “hERG current change (%, negative = inhibition) at 1uM” value did it give?
Answer: 12.4%

Question: Which “hERG current change (%, negative = inhibition) at 1uM” value does the source give for CC(=O)Nc1ccc(OS(=O)(=O)c2cc(Cl)ccc2C)cc1 here?
Answer: 13.6%

Question: C/C(=N/N1CCN(c2ccccc2)CC1)c1cccc([N+](=O)[O-])c1 was tested. Which “hERG current change (%, negative = inhibition) at 1uM” value did it give?
Answer: 8.81%

Question: How did the “hERG current change (%, negative = inhibition) at 1uM” value turn out when CCCN1CCC(=O)N([C@H](CSc2ccc(Br)cc2)c2ccccc2)CC1 was run?
Answer: -17.5%

Question: For COCCN(C(=O)CSc1nnc(-c2ccco2)n1C)c1c(N)n(CC(C)C)c(=O)[nH]c1=O, which “hERG current change (%, negative = inhibition) at 1uM” value is on record?
Answer: 8.54%

Question: For CCCn1c(SCC(=O)Nc2ccccc2OC)nnc1-c1ccco1, which “hERG current change (%, negative = inhibition) at 1uM” value is on record?
Answer: -18.2%

Question: With O=C(Nc1ccccc1N1CCN(C(=O)c2ccccc2)CC1)c1ccc(Cl)cc1 as the compound, how does the “hERG current change (%, negative = inhibition) at 1uM” value read?
Answer: -7.21%

Question: For O=S1(=O)[C@H]2C[C@@H]3C=C[C@]2(CN1Cc1ccc(C(F)(F)F)cc1)O3, which “hERG current change (%, negative = inhibition) at 1uM” value is on record?
Answer: 4.34%

Question: How did the “hERG current change (%, negative = inhibition) at 1uM” value turn out when Cc1ccc(C(=O)NC2CCN(CCCC(=O)c3ccc(F)cc3)CC2)cc1 was run?
Answer: -72.9%

Question: Which “hERG current change (%, negative = inhibition) at 1uM” value does the source give for CNC(=O)c1cc2c(=O)n3cc(C)ccc3nc2n(C(C)C)c1=N here?
Answer: -81.9%

Question: With Cn1cc([N+](=O)[O-])c(C(=O)NC2CCCCCC2)n1 as the compound, how does the “hERG current change (%, negative = inhibition) at 1uM” value read?
Answer: 15.5%

Question: How did the “hERG current change (%, negative = inhibition) at 1uM” value turn out when CCC(=O)Nc1nc(C)c(C(=O)N2CCCCC2)s1 was run?
Answer: 12.8%

Question: With COC(=O)c1sc(NC(=S)NC(=O)c2ccccc2F)nc1C as the compound, how does the “hERG current change (%, negative = inhibition) at 1uM” value read?
Answer: 2.7%

Question: For CCCNC(=O)C(Cc1ccc(F)cc1)NC(=O)c1ccc(C#N)cc1 (stereo not shown), which “hERG current change (%, negative = inhibition) at 1uM” value is on record?
Answer: -17.5%

Question: How did the “hERG current change (%, negative = inhibition) at 1uM” value turn out when COc1cc(Cl)c(C)cc1NC(=O)CSc1sc2c(O)cc(=O)[nH]c2c1C#N was run?
Answer: 18.7%

Question: O=C(Nc1nc2ccccc2n1CCN1CCCCC1)c1ccco1 was tested. Which “hERG current change (%, negative = inhibition) at 1uM” value did it give?
Answer: -37.4%

Question: Cc1cccc(OCC(=O)N2CCN(C(=O)COc3ccc(Cl)cc3)CC2)c1 was tested. Which “hERG current change (%, negative = inhibition) at 1uM” value did it give?
Answer: -56.6%

Question: Which “hERG current change (%, negative = inhibition) at 1uM” value does the source give for O=C(O)C(=O)O.c1ccc(-c2ccccc2OCCCCN2CCCCCC2)cc1 here?
Answer: -48.2%

Question: How did the “hERG current change (%, negative = inhibition) at 1uM” value turn out when CCCN1C2CCCC1CC(NC(=S)Nc1cc(C)cc(C)c1)C2 (stereo not shown) was run?
Answer: -81.4%

Question: Which “hERG current change (%, negative = inhibition) at 1uM” value does the source give for CCN1CCN(CCCNC(=O)CCC(=O)N2CCOc3ccc(Cl)cc32)CC1 here?
Answer: 6.48%

Question: For CCc1ccc(NC(=O)Nc2cccs2)cc1, which “hERG current change (%, negative = inhibition) at 1uM” value is on record?
Answer: 21.2%

Question: Cn1c(NC(=O)c2cc(-c3ccc4c(c3)OCO4)nc3ccccc23)cc(=O)n(C)c1=O was tested. Which “hERG current change (%, negative = inhibition) at 1uM” value did it give?
Answer: 2.87%

Question: CC(=O)Nc1cccc(N2CCCC2=O)c1 was tested. Which “hERG current change (%, negative = inhibition) at 1uM” value did it give?
Answer: 4.99%

Question: How did the “hERG current change (%, negative = inhibition) at 1uM” value turn out when O=C(Nc1ccc(-c2nc3ccccc3o2)cc1)c1cc(-n2cnnc2)ccc1Cl was run?
Answer: 6.74%

Question: Which “hERG current change (%, negative = inhibition) at 1uM” value does the source give for COC(=O)C(C)NC(=S)N1CC2C[C@@H](C1)Cn1c2cccc1=O (stereo partly shown) here?
Answer: 15.6%

Question: CCCCNC(=O)/C=C/c1cccs1 was tested. Which “hERG current change (%, negative = inhibition) at 1uM” value did it give?
Answer: 24.3%

Question: Which “hERG current change (%, negative = inhibition) at 1uM” value does the source give for Cc1cccc(NS(=O)(=O)c2ccc3c(c2)NC(=O)CC(=O)N3)c1 here?
Answer: 18.4%

Question: Which “hERG current change (%, negative = inhibition) at 1uM” value does the source give for CCc1cc2c(=O)n(Cc3ccco3)c(SCC(=O)NC3CCS(=O)(=O)C3)nc2s1 (stereo not shown) here?
Answer: -29.7%

Question: For COc1cc(/C=N/NC(=O)C2CCN(CC(O)COCc3ccccc3)CC2)ccc1O (stereo not shown), which “hERG current change (%, negative = inhibition) at 1uM” value is on record?
Answer: -63.6%

Question: Which “hERG current change (%, negative = inhibition) at 1uM” value does the source give for Cc1ccc(Cc2cc(C)n[nH]c2=O)cc1 here?
Answer: 27.1%

Question: How did the “hERG current change (%, negative = inhibition) at 1uM” value turn out when COC(=O)C(Cc1ccc(OC(=O)c2ccc(C(F)(F)F)cc2)cc1)N1Cc2ccccc2C1=O (stereo not shown) was run?
Answer: 13.8%

Question: COc1ccccc1NC(=O)CN1CCN(CC(=O)Nc2ccc3c(c2)OCCO3)CC1 was tested. Which “hERG current change (%, negative = inhibition) at 1uM” value did it give?
Answer: -10.6%
